Experimental findings from PubChem BioAssay (EPA / NIEHS) are described below.

In assay [1] the target is Retinoic acid receptor RXR-alpha (Homo sapiens) (UniProt P19793). Kind of assay: ATG_RXRa_TRANS: Attagene TRANS-FACTORIAL HepG2 Assay for human Retinoid X Receptor alpha (RXRa) (AID 2283012; active means hit-call score of the fitted dose curve at least 0.9, where 1 is the maximum). The gist of the method:
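Measures exogenous chimeric NR-GAL4 activity in transfected HepG2 liver cells after 24 h of dosing. Induced reporter mRNA was detected by RT-PCR with capillary electrophoresis, and gain of signal was analysed against DMSO.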

The target of assay [2] is human Thyroid Receptor alpha (THRa1), THRA (gene 7067) (UniProt P10827). Kind of assay: ATG_THRa1_TRANS: Attagene TRANS-FACTORIAL HepG2 Assay for human Thyroid Receptor alpha (THRa1) (AID 2283014; active means hit-call score of the fitted dose curve at least 0.9, where 1 is the maximum). The gist of the method:
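Transcripts from GAL4-UAS-driven reporters, measured after 24 h compound exposure by RT-PCR plus capillary electrophoresis of 6-FAM-labeled fragments, were fitted for gain of signal relative to DMSO. Cells: transiently transfected HepG2 expressing NR-Gal4 chimeras.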

Read-out in assay [3]: E-selectin (Homo sapiens) (UniProt P16581)
Kind of assay: BSK_3C_Eselectin: BioMAP Diversity Plus: 3C Assay for Eselectin Biomarker Activity (AID 2283015).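 On outcome: cell surface E-selectin protein quantified by ELISA 24 h after dosing.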 Conditions: primary human endothelial cells (HUVEC); actives raise or lower the signal. The gist of the method: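 E-selectin ELISA readout, fitted bidirectionally relative to DMSO, taken 24 h post-dosing in HUVEC cultures of the 3C system. Overt cytotoxicity tracked with sulforhodamine B staining of parallel wells.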

Read-out in assay [4]: Interleukin-1 alpha (IL1a), IL1A (gene 3552)
The experiment in a line: BSK_BE3C_IL1a: BioMAP Diversity Plus: BE3C Assay for Interleukin-1 alpha (IL1a) Biomarker Activity (AID 2283016). The note with it: primary human bronchial epithelial cells; actives raise or lower the signal. The procedure, abridged: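 Signal from IL-1a ELISA, taken 24 h after chemical dosing of human bronchial epithelial cells, is compared with DMSO as baseline using bidirectional curve fitting.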

Read-out in assay [5]: Monocyte Chemoattractant Protein-1 (MCP1), CCL2 (gene 6347)
The experiment in a line: BSK_3C_MCP1: BioMAP Diversity Plus: 3C Assay for Monocyte Chemoattractant Protein-1 (MCP1) Biomarker Activity (AID 2283017). Conditions: primary human endothelial cells (HUVEC); actives raise or lower the signal. The gist of the method:
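MCP-1 was measured by ELISA 24 h after dosing in primary HUVEC 3C cultures and fitted in both directions relative to DMSO; cytotoxicity was checked by SRB total-protein staining in parallel wells.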

Read-out in assay [6]: Monocyte Chemoattractant Protein-1 (MCP1), CCL2 (gene 6347)
Kind of assay: BSK_4H_MCP1: BioMAP Diversity Plus: 4H Assay for Monocyte Chemoattractant Protein-1 (MCP1) Biomarker Activity (AID 2283018). The note with it: primary human endothelial cells (HUVEC); actives raise or lower the signal. The gist of the method:
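Endothelial cells from umbilical vein were treated with test chemical, then after 24 h MCP-1 levels were quantified by ELISA; endpoint values came from bidirectional fitting with DMSO as baseline of activity.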

Read-out in assay [7]: Human Leukocyte Antigen - DR isotype (HLADR), HLA-DRA (gene 3122)
The experiment in a line: BSK_3C_HLADR: BioMAP Diversity Plus: 3C Assay for Human Leukocyte Antigen - DR isotype (HLADR) Biomarker Activity (AID 2283019).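 Further: ELISA of cell-surface HLA-DR on HUVEC 24 h after dosing.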 Conditions: primary human endothelial cells (HUVEC); actives raise or lower the signal. The gist of the method:
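Bidirectional fitting against DMSO was applied to the HLA-DR ELISA signal from human umbilical vein endothelial cells, 24 h post-dose. Cytotoxicity came from parallel SRB total-protein staining; 3C proliferation was counted by SRB at 48 h.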

Read-out in assay [8]: Interleukin-8 (IL8), CXCL8 (gene 3576)
Kind of assay: BSK_3C_IL8: BioMAP Diversity Plus: 3C Assay for Interleukin-8 (IL8) Biomarker Activity (AID 2283020). Conditions: primary human endothelial cells (HUVEC); actives raise or lower the signal. The gist of the method: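 Endothelial primary cells of human umbilical vein origin are dosed with chemical; after 24 h the IL-8 biomarker is measured by ELISA, and concentration–response is fitted in both directions versus DMSO.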

Assay [9] is described as follows: BSK_3C_SRB: Viability Assessment in the BioMAP Diversity Plus: 3C Assay (AID 2283023).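 Further: fitted both ways against DMSO so a hit may be signal rise or drop.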 The note with it: primary human endothelial cells (HUVEC). The gist of the method: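 Cytotoxicity readout in parallel HUVEC 3C cultures: after 24 h compound exposure, cells fixed with 10% TCA, stained with 0.1% SRB and read at 560 nm. Gain or loss relative to DMSO fitted.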
Read-out in assay [10]: Matrix Metallopeptidase 1 (MMP1), MMP1 (gene 4312)
Kind of assay: BSK_BE3C_MMP1: BioMAP Diversity Plus: BE3C Assay for Matrix Metallopeptidase 1 (MMP1) Biomarker Activity (AID 2283024). Conditions: primary human bronchial epithelial cells; actives raise or lower the signal. The gist of the method: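 MMP1 signal, measured by ELISA after a 24 h chemical exposure of human primary bronchial epithelial cells, is analysed with bidirectional fitting using DMSO as negative control.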

The nature of assay [11]: BSK_3C_Vis: BioMAP Diversity Plus: 3C Assay for Morphology Visualization (AID 2283025).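 Further: fitted both ways so gain or loss versus DMSO counts.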 The note with it: primary human endothelial cells (HUVEC). The procedure, abridged: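 Morphology read by light microscopy serves as a background control for the multiplexed 3C assay in human umbilical vein endothelial cells, taken 24 h after dosing, with DMSO as the negative control and bidirectional curve fitting.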

Read-out in assay [12]: Pselectin, SELP (gene 6403)
The experiment in a line: BSK_4H_Pselectin: BioMAP Diversity Plus: 4H Assay for Pselectin Biomarker Activity (AID 2283026). Conditions: primary human endothelial cells (HUVEC); actives raise or lower the signal. The gist of the method: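 Endothelial primary cells (human umbilical vein) are dosed, incubated 24 h, and assayed for surface P-selectin by ELISA; responses in either direction are fitted relative to the DMSO negative control.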

The nature of assay [13]: BSK_4H_SRB: Viability Assessment in the BioMAP Diversity Plus: 4H Assay (AID 2283027).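 Further: cells exposed to compound for 24 h before staining.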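 On AC50: curves fitted both ways versus DMSO so AC50 may be loss or gain.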 Conditions: primary human endothelial cells (HUVEC). The procedure, abridged:
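Cytotoxicity read-out in primary human endothelial cells: after 24 h compound exposure, cells were TCA-fixed (10%), stained with 0.1% SRB and absorbance taken at 560 nm. Values fitted in both directions relative to DMSO.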

Assay [14] is described as follows: BSK_BE3C_SRB: Viability Assessment in the BioMAP Diversity Plus: BE3C Assay (AID 2283028).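 On AC50: fitted both ways so AC50 may mark signal gain or loss versus DMSO.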 The note with it: primary human bronchial epithelial cells. The gist of the method:
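Cytotoxicity read-out: SRB (0.1%) staining of TCA-fixed (10%) human lung bronchial epithelial cells, absorbance 560 nm, 24 h post-dosing. Curves fitted both directions relative to DMSO.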

Read-out in assay [15]: Thrombomodulin, THBD (gene 7056)
Kind of assay: BSK_3C_Thrombomodulin: BioMAP Diversity Plus: 3C Assay for Thrombomodulin Biomarker Activity (AID 2283029). Conditions: primary human endothelial cells (HUVEC); actives raise or lower the signal. The gist of the method:
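Endothelial cells from umbilical vein are dosed with test chemical and incubated 24 h. Thrombomodulin is then quantified by ELISA, with DMSO serving as negative control and activity baseline.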

Read-out in assay [16]: Urokinase-type plasminogen activator receptor (uPAR), PLAUR (gene 5329)
The experiment in a line: BSK_4H_uPAR: BioMAP Diversity Plus: 4H Assay for Urokinase-type plasminogen activator receptor (uPAR) Biomarker Activity (AID 2283030). The note with it: primary human endothelial cells (HUVEC); actives raise or lower the signal. The procedure, abridged: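 uPAR level read by ELISA on HUVEC cultures (BioMAP 4H) 24 h post-dosing, analyzed for gain or loss relative to DMSO. Parallel SRB staining assessed overt cytotoxicity.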

Assay [17] has as its target human Retinoid X Receptor beta (RXRb), RXRB (gene 6257) (UniProt P28702). The experiment in a line: ATG_RXRb_TRANS: Attagene TRANS-FACTORIAL HepG2 Assay for human Retinoid X Receptor beta (RXRb) (AID 2283013; active means hit-call score of the fitted dose curve at least 0.9, where 1 is the maximum). The gist of the method:
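Chimeric receptor-Gal4 activity was assessed in transiently transfected human HepG2 cells after 24 h exposure. Transcripts from GAL4-UAS reporters were quantified by fluorescent RT-PCR and capillary electrophoresis, with DMSO as negative control and baseline.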

Assay [18] concerns the target human Vitamin D Receptor (VDR), VDR (gene 7421) (UniProt P11473). The experiment in a line: ATG_VDR_TRANS: Attagene TRANS-FACTORIAL HepG2 Assay for human Vitamin D Receptor (VDR) (AID 2283022; active means hit-call score of the fitted dose curve at least 0.9, where 1 is the maximum). The gist of the method: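 Transactivation by an exogenous VDR-Gal4 chimera in transiently transfected HepG2 cells was measured as reporter transcript level 24 hours after chemical treatment. RT-PCR products were analysed by capillary electrophoresis and fitted in the positive direction relative to DMSO.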

Read-out in assay [19]: Monokine induced gamma interferon (MIG), CXCL9 (gene 4283)
Kind of assay: BSK_3C_MIG: BioMAP Diversity Plus: 3C Assay for Monokine induced gamma interferon (MIG) Biomarker Activity (AID 2283021). The note with it: primary human endothelial cells (HUVEC); actives raise or lower the signal. The procedure, abridged: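 Endothelial primary cells (human umbilical vein) are dosed with test chemical in the 3C system. MIG levels are measured by ELISA at 24 h and fitted in both directions relative to DMSO.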

Molecules are shown by their SMILES. Records with an inconclusive call do not appear. Calls of active or inactive are those of the source. How the source made its calls, unless noted: active means hit-call score of the fitted dose curve at least 0.9, where 1 is the maximum; inactive means score below 0.9.

Chain of human Thyroid Receptor alpha (THRa1), THRA (gene 7067) (P10827 whole entry, looked up, the tested form may be a part): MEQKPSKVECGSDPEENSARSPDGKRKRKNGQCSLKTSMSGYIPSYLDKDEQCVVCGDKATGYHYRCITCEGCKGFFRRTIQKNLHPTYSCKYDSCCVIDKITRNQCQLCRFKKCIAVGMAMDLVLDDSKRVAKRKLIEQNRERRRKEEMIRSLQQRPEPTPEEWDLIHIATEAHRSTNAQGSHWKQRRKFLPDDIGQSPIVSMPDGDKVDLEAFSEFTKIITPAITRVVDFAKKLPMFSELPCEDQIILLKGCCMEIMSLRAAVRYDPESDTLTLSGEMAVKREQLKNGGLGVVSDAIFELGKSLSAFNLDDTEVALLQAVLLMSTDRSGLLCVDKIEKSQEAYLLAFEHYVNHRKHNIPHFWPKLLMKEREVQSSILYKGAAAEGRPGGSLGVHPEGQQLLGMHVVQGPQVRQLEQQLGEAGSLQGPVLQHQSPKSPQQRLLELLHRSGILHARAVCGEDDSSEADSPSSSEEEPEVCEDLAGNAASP
Chain of human Vitamin D Receptor (VDR), VDR (gene 7421) (P11473 whole entry, looked up, the tested form may be a part): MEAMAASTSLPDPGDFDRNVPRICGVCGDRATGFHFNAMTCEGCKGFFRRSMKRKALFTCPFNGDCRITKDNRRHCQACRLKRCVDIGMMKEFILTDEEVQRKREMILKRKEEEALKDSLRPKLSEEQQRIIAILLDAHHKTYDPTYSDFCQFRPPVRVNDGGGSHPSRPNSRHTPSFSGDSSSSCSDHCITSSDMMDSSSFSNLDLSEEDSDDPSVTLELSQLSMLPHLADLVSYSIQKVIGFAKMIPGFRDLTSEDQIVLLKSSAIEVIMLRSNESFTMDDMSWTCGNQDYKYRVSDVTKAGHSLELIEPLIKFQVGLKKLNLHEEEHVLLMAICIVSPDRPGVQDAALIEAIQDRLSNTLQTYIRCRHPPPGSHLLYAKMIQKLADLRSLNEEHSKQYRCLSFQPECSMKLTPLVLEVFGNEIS
Chain of E-selectin (Homo sapiens) (P16581 whole entry, looked up): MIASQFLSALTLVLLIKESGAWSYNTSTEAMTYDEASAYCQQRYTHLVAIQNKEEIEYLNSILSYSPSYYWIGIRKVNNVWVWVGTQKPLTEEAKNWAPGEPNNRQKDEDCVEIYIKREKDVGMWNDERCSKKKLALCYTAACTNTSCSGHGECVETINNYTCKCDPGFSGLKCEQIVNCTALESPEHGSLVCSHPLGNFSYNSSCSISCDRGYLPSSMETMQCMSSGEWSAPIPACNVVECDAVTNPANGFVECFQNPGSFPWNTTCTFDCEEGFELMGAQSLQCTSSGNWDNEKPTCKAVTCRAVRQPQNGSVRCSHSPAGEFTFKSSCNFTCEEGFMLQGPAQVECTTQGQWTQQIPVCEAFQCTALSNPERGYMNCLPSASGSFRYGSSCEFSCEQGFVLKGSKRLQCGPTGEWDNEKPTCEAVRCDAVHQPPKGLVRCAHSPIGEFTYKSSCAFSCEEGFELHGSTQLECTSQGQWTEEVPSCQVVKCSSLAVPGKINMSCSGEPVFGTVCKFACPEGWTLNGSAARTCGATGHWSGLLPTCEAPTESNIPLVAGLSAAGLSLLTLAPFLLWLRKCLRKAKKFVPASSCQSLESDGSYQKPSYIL
Chain of Retinoic acid receptor RXR-alpha (Homo sapiens) (P19793 whole entry, looked up, the tested form may be a part): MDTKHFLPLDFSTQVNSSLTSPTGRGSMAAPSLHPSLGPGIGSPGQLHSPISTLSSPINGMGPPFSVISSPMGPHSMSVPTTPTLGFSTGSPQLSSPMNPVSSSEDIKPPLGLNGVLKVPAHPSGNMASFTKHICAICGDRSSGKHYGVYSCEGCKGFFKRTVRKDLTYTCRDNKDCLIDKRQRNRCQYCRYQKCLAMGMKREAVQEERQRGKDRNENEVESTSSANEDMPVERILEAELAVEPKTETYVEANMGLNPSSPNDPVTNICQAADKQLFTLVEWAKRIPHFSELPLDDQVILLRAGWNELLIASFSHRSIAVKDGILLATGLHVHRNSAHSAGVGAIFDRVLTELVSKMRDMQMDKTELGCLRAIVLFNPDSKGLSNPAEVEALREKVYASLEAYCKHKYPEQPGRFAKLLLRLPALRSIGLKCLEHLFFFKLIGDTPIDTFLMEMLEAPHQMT
Chain of human Retinoid X Receptor beta (RXRb), RXRB (gene 6257) (P28702 whole entry, looked up, the tested form may be a part): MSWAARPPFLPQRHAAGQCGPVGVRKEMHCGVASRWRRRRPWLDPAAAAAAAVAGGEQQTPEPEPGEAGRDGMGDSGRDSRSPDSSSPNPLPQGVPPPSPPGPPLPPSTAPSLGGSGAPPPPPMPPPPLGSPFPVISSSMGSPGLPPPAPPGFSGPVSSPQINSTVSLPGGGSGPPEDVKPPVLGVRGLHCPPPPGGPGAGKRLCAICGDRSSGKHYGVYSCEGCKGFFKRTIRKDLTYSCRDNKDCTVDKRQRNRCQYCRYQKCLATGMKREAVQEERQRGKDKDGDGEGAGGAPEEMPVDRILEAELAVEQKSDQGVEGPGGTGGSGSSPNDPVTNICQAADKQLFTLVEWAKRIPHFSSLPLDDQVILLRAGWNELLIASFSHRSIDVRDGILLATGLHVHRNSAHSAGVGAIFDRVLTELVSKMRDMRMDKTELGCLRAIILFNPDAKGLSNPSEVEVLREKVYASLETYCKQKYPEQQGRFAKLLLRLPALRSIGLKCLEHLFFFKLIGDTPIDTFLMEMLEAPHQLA

Usually AC50 stands for the concentration at which the activity in the assay is half-maximal. Consider `CN(C)CCOC(c1ccccc1)c1ccccc1`, for which the compound was called inactive in assay [1], in [2], in assay [3], in [4], in assay [5] and in assay [7]. The outcome in assay [8], in assay [9], in [10], in assay [11], in assay [13] and in assay [14] was inactive. The outcome in assay [15] was inactive. Also, the results for the AC50 in assay [6], in assay [12] and in [16] were 0.351 µM (active), 3.97 µM (active) and 2.27 µM (active), respectively.

`CCCCc1oc2ccccc2c1C(=O)c1cc(I)c(OCCN(CC)CC)c(I)c1`: the compound was classed as inactive in [1], in [17] and in assay [15]. For the same compound, the AC50 in [3] is 24.1 µM (active); in assay [4], 17.1 µM (active); in [5] it was 21.6 µM (active); in assay [6] it was 15.1 µM (active); in assay [8], 17.7 µM (active); in assay [18], 47.5 µM (active). In addition, the AC50 in assay [9] was 8.48 µM (active); in assay [10], 25 µM (active); in assay [11] it was 9.65 µM (active); in [12] it was 9.72 µM (active); in assay [13], 13.1 µM (active); in assay [14] it was 25.4 µM (active). In addition, the AC50 in [16] is 15.1 µM (active).

For the compound `COC1=CC(=O)C[C@@H](C)[C@]12Oc1c(Cl)c(OC)cc(OC)c1C2=O`, the outcome in assay [1], in [2], in assay [3], in assay [4], in [5] and in assay [6] was inactive. For the same compound, the outcome in assay [8], in assay [19], in [9], in assay [10], in [13] and in [14] was inactive. The result in assay [15] and in [16] was inactive.

As for `CCC(=O)C=Cc1ccc(OC)cc1`, the compound was called inactive in assay [1] and in assay [2].

`O=C(Nc1cccc([N+](=O)[O-])c1)c1cc2ccccc2cc1O`: the call in assay [1], in assay [17] and in assay [18] was inactive. The half-maximal activity concentration (AC50) in assay [2] was 17.5 µM (active).

`CCCCC(CC)C(=O)O` (stereo not given): the outcome in [1], in assay [17], in [3], in assay [4], in assay [5] and in assay [6] was inactive. Further, the outcome in assay [7], in assay [8], in assay [9], in assay [10], in assay [11] and in assay [12] was inactive. Also, the outcome in [13], in assay [14], in assay [15] and in [16] was inactive.

With `COC(=O)C(F)(F)C(F)(F)C(F)(F)F`, the result in assay [1], in assay [2] and in assay [18] was inactive.

In the case of `Oc1cc2ccccc2cc1O`, the compound was classed as inactive in assay [1], in assay [2], in [3], in assay [4], in assay [5] and in assay [6]. For the same compound, the result in [8], in assay [9], in [10], in assay [11], in assay [13] and in assay [14] was inactive. Moreover, the result in assay [15] and in assay [16] was inactive.
